For one assay, the system named is HCI01 (cells of a triple-negative basal-like breast cancer xenograft). Put plainly: cell viability of combination (% of vehicle); higher = less cytotoxic. The note with it: 1 µM; 72 h; partner dose: 10 nM. As to the method:
(§1)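 PDX cells were treated for 72 h with each drug at 1 µM plus afatinib (10 nM; 1 µM for WHIM30). Luciferase viability is expressed as percent of vehicle.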

A further assay has as its system WHIM2 (cells of a triple-negative basal-like breast cancer xenograft). The assay is described as above. To be noted: 1 µM; 72 h; partner dose: 10 nM. As to the method: as §1

As for `C=CC(=O)Nc1cc(Nc2nccc(-c3cn(C)c4ccccc34)n2)c(OC)cc1N(C)CCN(C)C` + CN(C)C/C=C/C(=O)Nc1cc2c(Nc3ccc(F)c(Cl)c3)ncnc2cc1O[C@H]1CCOC1 [Afatinib], the “cell viability of combination” value in the assay with HCI01 stood at 40; in the assay with WHIM2, 34.9.

On to `CCOc1nc2cccc(C(=O)OC(C)OC(=O)OC3CCCCC3)c2n1Cc1ccc(-c2ccccc2-c2nn[nH]n2)cc1` (stereo not drawn) [Candesartan Cilexetil] + CN(C)C/C=C/C(=O)Nc1cc2c(Nc3ccc(F)c(Cl)c3)ncnc2cc1O[C@H]1CCOC1 [Afatinib], for which the results for the “cell viability of combination” value with HCI01 and with WHIM2 were 55.5 and 50.8, respectively.

Take `Nc1ccn(C2OC(CO)C(O)C2O)c(=O)n1` (stereo not drawn) [Cytarabine] + CN(C)C/C=C/C(=O)Nc1cc2c(Nc3ccc(F)c(Cl)c3)ncnc2cc1O[C@H]1CCOC1 [Afatinib]: the “cell viability of combination” value with HCI01 came out at 44.3; with WHIM2 it was 38.3.

Regarding `COc1cc2c(Nc3ccc(Br)cc3F)ncnc2cc1OCC1CCN(C)CC1` [Vandetanib (ZD6474)] + CN(C)C/C=C/C(=O)Nc1cc2c(Nc3ccc(F)c(Cl)c3)ncnc2cc1O[C@H]1CCOC1 [Afatinib], the “cell viability of combination” value in the assay on HCI01 amounted to 47.3; in the assay with WHIM2, 24.4.

With `C=C(c1ccc(C(=O)O)cc1)c1cc2c(cc1C)C(C)(C)CCC2(C)C` [Bexarotene] + CN(C)C/C=C/C(=O)Nc1cc2c(Nc3ccc(F)c(Cl)c3)ncnc2cc1O[C@H]1CCOC1 [Afatinib], the entries for the “cell viability of combination” value in the assay with HCI01 and in the assay on WHIM2 were 51.8 and 35.7, respectively.

As to `O=C(O)c1cc(O)c(O)c(O)c1` [Gallic acid] + CN(C)C/C=C/C(=O)Nc1cc2c(Nc3ccc(F)c(Cl)c3)ncnc2cc1O[C@H]1CCOC1 [Afatinib], the results for the “cell viability of combination” value in the assay with HCI01 and in the assay on WHIM2 were 51.4 and 46.3, respectively.

On to `COc1cc(C(=O)O)ccc1NC(=O)C1NC(CC(C)(C)C)C(C#N)(c2ccc(Cl)cc2F)C1c1cccc(Cl)c1F` (stereo not drawn) + CN(C)C/C=C/C(=O)Nc1cc2c(Nc3ccc(F)c(Cl)c3)ncnc2cc1O[C@H]1CCOC1 [Afatinib], for which the entries for the “cell viability of combination” value with HCI01 and in the assay with WHIM2 were 49.1 and 44.7, respectively.

Turning to `CSc1ccc2c(c1)N(CCC1CCCCN1C)c1ccccc1S2.Cl` (stereo not drawn) [Thioridazine HCl] + CN(C)C/C=C/C(=O)Nc1cc2c(Nc3ccc(F)c(Cl)c3)ncnc2cc1O[C@H]1CCOC1 [Afatinib], the “cell viability of combination” value was found to be 61.8 in the assay with HCI01 and 47.4 in the assay on WHIM2.

In the case of `CC(O)C(=O)O.CCOc1ccc2nc3cc(N)ccc3c(N)c2c1.O` [Ethacridine lactate monohydrate] + CN(C)C/C=C/C(=O)Nc1cc2c(Nc3ccc(F)c(Cl)c3)ncnc2cc1O[C@H]1CCOC1 [Afatinib], the figures for the “cell viability of combination” value in the assay on HCI01 and with WHIM2 were 52.5 and 31.1, respectively.

As to `Oc1c(Cl)cc(Cl)c2cccnc12` [Chloroxine] + CN(C)C/C=C/C(=O)Nc1cc2c(Nc3ccc(F)c(Cl)c3)ncnc2cc1O[C@H]1CCOC1 [Afatinib], the “cell viability of combination” value in the assay with HCI01 turned out to be 56.1; with WHIM2, 45.9.

Regarding `CC(C)(C)NC(=O)C1CC2CCCCC2CN1CC(O)C(Cc1ccccc1)NC(=O)C(CC(N)=O)NC(=O)c1ccc2ccccc2n1.CS(=O)(=O)O` (stereo not drawn) [Saquinavir mesylate] + CN(C)C/C=C/C(=O)Nc1cc2c(Nc3ccc(F)c(Cl)c3)ncnc2cc1O[C@H]1CCOC1 [Afatinib], the figures for the “cell viability of combination” value in the assay on HCI01 and with WHIM2 were 48.2 and 47.9, respectively.

As for `CCCCc1oc2ccc(NS(C)(=O)=O)cc2c1C(=O)c1ccc(OCCCN(CCCC)CCCC)cc1.Cl` [Dronedarone HCl] + CN(C)C/C=C/C(=O)Nc1cc2c(Nc3ccc(F)c(Cl)c3)ncnc2cc1O[C@H]1CCOC1 [Afatinib], the “cell viability of combination” value turned out to be 54.4 in the assay on HCI01 and 52.5 in the assay on WHIM2.

Regarding `CO[C@@]12[C@H](COC(N)=O)C3=C(C(=O)C(C)=C(N)C3=O)N1C[C@@H]1N[C@@H]12` [Mitomycin C] + CN(C)C/C=C/C(=O)Nc1cc2c(Nc3ccc(F)c(Cl)c3)ncnc2cc1O[C@H]1CCOC1 [Afatinib], the “cell viability of combination” value in the assay with HCI01 was determined as 36; in the assay on WHIM2, 35.1.

For the compound `CC(O)C(=O)O.CC(O)C(=O)O.CN1CCN(c2ccc3c(c2)NC(=C2C(=O)N=c4cccc(F)c4=C2N)N3)CC1` [Dovitinib Dilactic acid] + CN(C)C/C=C/C(=O)Nc1cc2c(Nc3ccc(F)c(Cl)c3)ncnc2cc1O[C@H]1CCOC1 [Afatinib], the results for the “cell viability of combination” value in the assay with HCI01 and in the assay on WHIM2 were 42.3 and 30.4, respectively.

Take `O=C1C=CC=CC1=C1NC(=C2C=CC=CC2=O)N(c2ccc(C(=O)O)cc2)N1` [Deferasirox] + CN(C)C/C=C/C(=O)Nc1cc2c(Nc3ccc(F)c(Cl)c3)ncnc2cc1O[C@H]1CCOC1 [Afatinib]: the “cell viability of combination” value in the assay with HCI01 is 43.2; with WHIM2, 42.2.

As to `O=C(NC1CCN(CCCCC2(C(=O)NCC(F)(F)F)c3ccccc3-c3ccccc32)CC1)c1ccccc1-c1ccc(C(F)(F)F)cc1` [Lomitapide] + CN(C)C/C=C/C(=O)Nc1cc2c(Nc3ccc(F)c(Cl)c3)ncnc2cc1O[C@H]1CCOC1 [Afatinib], the “cell viability of combination” value amounted to 55 in the assay with HCI01 and 27.4 with WHIM2.

`CC(C)c1nc(CN(C)C(=O)NC(C(=O)NC(Cc2ccccc2)CC(O)C(Cc2ccccc2)NC(=O)OCc2cncs2)C(C)C)cs1` (stereo not drawn) [Ritonavir] + CN(C)C/C=C/C(=O)Nc1cc2c(Nc3ccc(F)c(Cl)c3)ncnc2cc1O[C@H]1CCOC1 [Afatinib]: the “cell viability of combination” value stood at 49.1 in the assay on HCI01 and 49 in the assay with WHIM2.

In the case of `CC(C)CC(NC(=O)C(NC(=O)c1cccc(-c2ccccc2)n1)C(C)O)B(O)O` (stereo not drawn) + CN(C)C/C=C/C(=O)Nc1cc2c(Nc3ccc(F)c(Cl)c3)ncnc2cc1O[C@H]1CCOC1 [Afatinib], the results for the “cell viability of combination” value in the assay with HCI01 and with WHIM2 were 34.1 and 97, respectively.

For `CO[C@H]1C[C@@H]2CC[C@@H](C)[C@@](O)(O2)C(=O)C(=O)N2CCCC[C@H]2C(=O)O[C@H]([C@H](C)C[C@@H]2CC[C@@H](O)[C@H](OC)C2)CC(=O)[C@H](C)/C=C(\C)[C@@H](O)[C@@H](OC)C(=O)[C@H](C)C[C@H](C)/C=C/C=C/C=C/1C` [Rapamycin (Sirolimus)] + CN(C)C/C=C/C(=O)Nc1cc2c(Nc3ccc(F)c(Cl)c3)ncnc2cc1O[C@H]1CCOC1 [Afatinib], the “cell viability of combination” value in the assay on HCI01 stood at 51; in the assay on WHIM2 it was 39.3.

For the origin of these results see the supplement of paper PMC6992640.
